Assay [1] in a line: viability loss with induced miR-34 in A549 – imaging, A549 dox-inducible miR-34, nuclei and caspase counts, primary screen (AID 1347080). Conditions: A549 miR-34 inducible, Hoechst nuclei count, 48 h.
The nature of assay [2]: MELAS cybrid and Rieske KO viability enhancers – cell-based, MELAS cybrids, Rieske KO mouse fibroblasts, CellTiter-Glo, primary screen (AID 1508586;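 active = mean z-score across replicates of 1.96 or higher in either the MELAS or the Rieske mutant cell line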;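 also: z relative to plate mean and SD of compound and empty wells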). Conditions: low glucose.
Where [3] appears, read: stronger effect = lower value, cell number ratio, induced over uninduced.
Setting [4] is: measured here: relative caspase fold change +Dox/-Dox.
Where [5] appears, read: measured here: total cells with miR-34 induction, stronger effect = lower value.
Setting [6] is: measured here: total cells without miR-34 induction.
Where [7] appears, read: MELAS cybrid survival, CellTiter-Glo 48 h, stronger effect = higher value.
[8] abbreviates: Rieske KO mouse fibroblast survival, CellTiter-Glo 72 h.

Values joined by “and” are separate entries in the source; they are usually repeats but may differ in a detail not shown here. Equal entries are not always repeated. Active and inactive are the calls of the source.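 The calls were made as follows, unless noted: active = compounds whose cell count with miR-34 switched on is under 0.7 times the count with it off; inactive = the rest.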
Also: test concentration not given here.

Turning to `Cc1c(C(N)=O)cc([N+](=O)[O-])cc1[N+](=O)[O-]`, the results for the fold change in assay [1] (setting [3]) and in assay [1] (setting [4]) were 1.04 (inactive) and 1.27, respectively. Also, the cell count in assay [1] (setting [5]) turned out to be 8930; in assay [1] (setting [6]), 8590. For the same compound, the z-score in assay [2] (setting [7]) is -0.219 (inactive); in assay [2] (setting [8]), -0.175.

As for `Nc1nc2c(c(=O)[nH]1)N(C=O)C(CNc1ccc(C(=O)N[C@@H](CCC(=O)O)C(=O)O)cc1)CN2` (stereo not given in full), the fold change is 0.908 (inactive) and 0.841 (inactive) in assay [1] (setting [3]); 0.756 and 0.824 in assay [1] (setting [4]). Moreover, the cell count is 9140 and 10900 in assay [1] (setting [5]); 10100 and 12900 in assay [1] (setting [6]). The values for the z-score in assay [2] (setting [7]) and in assay [2] (setting [8]) were -0.42 (inactive) and 0.152, respectively.

With `CC1(C)OC(=O)NC1=O`, the fold change in assay [1] (setting [3]) is 0.858 (inactive) and 0.827 (inactive); in assay [1] (setting [4]), 1.35 and 1.46. Besides, the cell count in assay [1] (setting [5]) is 8730 and 10500; in assay [1] (setting [6]), 10200 and 12700. In addition, the z-score is -0.0486 (inactive) in assay [2] (setting [7]) and -0.442 in assay [2] (setting [8]).

As to `CC(=O)Oc1cccc2c1C(=O)c1c(OC(C)=O)cc(C(=O)O)cc1C2=O`, the fold change in assay [1] (setting [3]) is 0.904 (inactive); in assay [1] (setting [4]), 2.1. The figures for the cell count in assay [1] (setting [5]) and in assay [1] (setting [6]) were 8090 and 8950, respectively. The z-score in assay [2] (setting [7]) was -0.263 (inactive) and -0.828 (inactive); in assay [2] (setting [8]), -0.165 and -1.06.

As to `Nc1ccc(S(=O)(=O)Nc2cnc3ccccc3n2)cc1`, the fold change in assay [1] (setting [3]) was 0.892 (inactive) and 0.874 (inactive); in assay [1] (setting [4]), 0.858 and 3.15. The cell count in assay [1] (setting [5]) is 8790 and 11400; in assay [1] (setting [6]), 9850 and 13000. The figures for the z-score in assay [2] (setting [7]) and in assay [2] (setting [8]) were 0.496 (inactive) and 0.547, respectively.

`O=C(O)CCNC(=O)c1ccccc1`: the figures for the fold change in assay [1] (setting [3]) and in assay [1] (setting [4]) were 0.9 (inactive) and 0.686, respectively. The cell count in assay [1] (setting [5]) worked out at 8280; in assay [1] (setting [6]), 9200. The z-score was -0.217 (inactive) in assay [2] (setting [7]) and -0.148 in assay [2] (setting [8]).

Consider `CN(C)CCCSc1ccccc1NC(=O)/C=C/c1ccccc1`, for which the fold change in assay [1] (setting [3]) was 0.891 (inactive) and 1.14 (inactive); in assay [1] (setting [4]), 0.895 and 0.508. The cell count in assay [1] (setting [5]) is 7810 and 9010; in assay [1] (setting [6]) it was 8770 and 7880. In addition, the z-score in assay [2] (setting [7]) was 0.109 (inactive); in assay [2] (setting [8]) it was -0.0543.

`CC1=C(C(=O)O)N2C(=O)[C@@H](NC(=O)[C@H](N)c3ccc(O)cc3)[C@H]2SC1`: the fold change in assay [1] (setting [3]) was 0.85 (inactive); in assay [1] (setting [4]), 1.87. Besides, the cell count in assay [1] (setting [5]) was found to be 8500; in assay [1] (setting [6]), 10000. The z-score was 0.444 (inactive) in assay [2] (setting [7]) and 0.13 in assay [2] (setting [8]).

With `CCCCOC(=O)c1ccc(N)cc1`, the fold change was 0.764 (inactive) and 0.971 (inactive) in assay [1] (setting [3]); 1.56 and 1.88 in assay [1] (setting [4]). Also, the cell count in assay [1] (setting [5]) was 6730 and 8980; in assay [1] (setting [6]) it was 8820 and 9260. The z-score in assay [2] (setting [7]) was 0.902 (inactive); in assay [2] (setting [8]), -0.282.

For `CCCCCCCCNC(C)C(O)c1ccc(SC(C)C)cc1` (stereo not given), the fold change in assay [1] (setting [3]) is 0.989 (inactive) and 0.828 (inactive); in assay [1] (setting [4]) it was 0.711 and 5.68. In addition, the cell count is 4220 and 5020 in assay [1] (setting [5]); 4270 and 6060 in assay [1] (setting [6]). For the same compound, the z-score is -2.11 in assay [2] (setting [7]) and 11.2 in assay [2] (setting [8]).

On to `CO[C@]12C[C@@H](COC(=O)c3cncc(Br)c3)CN(C)[C@@H]1Cc1cn(C)c3cccc2c13`, for which the fold change in assay [1] (setting [3]) was 0.861 (inactive) and 0.885 (inactive) and 0.895 (inactive); in assay [1] (setting [4]), 1.4 and 2.61 and 0.782. The cell count was 8590 and 11400 and 9340 in assay [1] (setting [5]); 9980 and 12900 and 10400 in assay [1] (setting [6]). For the same compound, the z-score was 0.949 (inactive) and 0.883 (inactive) in assay [2] (setting [7]); 0.302 and 0.698 in assay [2] (setting [8]).

In the case of `CC(NCCC(c1ccccc1)c1ccccc1)c1ccccc1` (stereo not given), the fold change in assay [1] (setting [3]) is 0.975 (inactive); in assay [1] (setting [4]), 1.46. For the same compound, the cell count was 2830 in assay [1] (setting [5]) and 2900 in assay [1] (setting [6]). Moreover, the z-score in assay [2] (setting [7]) was -0.775 (inactive); in assay [2] (setting [8]), -0.331.

Consider `C=C1c2cccc(O)c2C(O)=C2C(=O)[C@]3(O)C(O)=C(C(N)=O)C(=O)[C@@H](N(C)C)[C@@H]3[C@@H](O)[C@H]12`, for which the fold change in assay [1] (setting [3]) is 0.869 (inactive) and 0.999 (inactive); in assay [1] (setting [4]) it was 1.25 and 1.82. The cell count is 7110 and 11900 in assay [1] (setting [5]); 8180 and 11900 in assay [1] (setting [6]). Further, the z-score in assay [2] (setting [7]) is 0.00753 (inactive); in assay [2] (setting [8]), -2.31.

With `O=C(COc1ccc(Cl)cc1)N1CCN(Cc2ccc3c(c2)OCO3)CC1`, the fold change in assay [1] (setting [3]) was 0.875 (inactive); in assay [1] (setting [4]), 1.39. Further, the cell count in assay [1] (setting [5]) was 8260; in assay [1] (setting [6]) it was 9440. The z-score in assay [2] (setting [7]) was 0.452 (inactive); in assay [2] (setting [8]) it was 0.138.

Take `CCN(CC)CCOC(=O)C(c1ccccc1)c1ccccc1`: the fold change was 0.854 (inactive) and 1.02 (inactive) and 0.902 (inactive) in assay [1] (setting [3]); 1.3 and 0.648 and 3.67 in assay [1] (setting [4]). The cell count in assay [1] (setting [5]) was 8150 and 4320 and 11300; in assay [1] (setting [6]), 9550 and 4250 and 12500. Besides, the z-score was -0.171 (inactive) and -1.08 (inactive) in assay [2] (setting [7]); 0.0167 and -0.106 in assay [2] (setting [8]).

Consider `CC(C(=O)O)c1ccc(C(=O)c2cccs2)cc1` (stereo not given), for which the fold change in assay [1] (setting [3]) was 0.842 (inactive) and 0.947 (inactive) and 0.9 (inactive); in assay [1] (setting [4]), 1.16 and 0.84 and 2.46. Besides, the cell count in assay [1] (setting [5]) was 9210 and 7840 and 11900; in assay [1] (setting [6]), 10900 and 8270 and 13200. Also, the z-score is 0.0275 (inactive) and 0.475 (inactive) in assay [2] (setting [7]); -0.115 and -0.0807 in assay [2] (setting [8]).

Regarding `CC[C@]12CCCN3CCc4c(n(c5ccccc45)[C@@](O)(C(=O)OC)C1)[C@@H]32`, the fold change was 0.85 (inactive) in assay [1] (setting [3]) and 1.33 in assay [1] (setting [4]). Besides, the cell count in assay [1] (setting [5]) was determined as 8280; in assay [1] (setting [6]) it was 9750. Moreover, the z-score in assay [2] (setting [7]) is 0.291 (inactive); in assay [2] (setting [8]), -0.0307.

`C[C@H](N)[C@H](O)c1cccc(O)c1`: the fold change in assay [1] (setting [3]) was 0.936 (inactive) and 0.834 (inactive); in assay [1] (setting [4]), 1.15 and 3.09. Further, the cell count in assay [1] (setting [5]) was 9120 and 10800; in assay [1] (setting [6]) it was 9740 and 13000. The figures for the z-score in assay [2] (setting [7]) and in assay [2] (setting [8]) were 0.835 (inactive) and 0.306, respectively.

On to `O=C1c2ccccc2C(=O)C1c1ccccc1`, for which the fold change in assay [1] (setting [3]) was 0.851 (inactive) and 1.01 (inactive) and 0.873 (inactive); in assay [1] (setting [4]), 1.04 and 0.811 and 1.49. Moreover, the cell count was 8760 and 1750 and 10200 in assay [1] (setting [5]); 10300 and 1740 and 11700 in assay [1] (setting [6]). Also, the z-score is -0.152 (inactive) and 0.54 (inactive) in assay [2] (setting [7]); -0.0639 and -0.0998 in assay [2] (setting [8]).

Regarding `COc1ccc(NS(=O)(=O)c2ccc(N)cc2)nn1`, the fold change in assay [1] (setting [3]) is 0.86 (inactive) and 0.96 (inactive) and 0.867 (inactive); in assay [1] (setting [4]) it was 1.18 and 0.826 and 3.5. Moreover, the cell count is 7560 and 8690 and 11000 in assay [1] (setting [5]); 8780 and 9050 and 12700 in assay [1] (setting [6]). Also, the z-score was -0.236 (inactive) and -0.537 (inactive) in assay [2] (setting [7]); -0.178 and -1.12 in assay [2] (setting [8]).

For the origin of these results see PubChem BioAssay.
